Test results from PubChem BioAssay AID2162 (National Center for Advancing Translational Sciences (NCATS), 2009).
Records with an inconclusive call do not appear. Unmarked numbers belong to inactive results. The source made the active and inactive calls. The call rests on the fitted dose curve; in most records, active means well fitted inhibition curve with a large enough effect; inconclusive means small, poorly fitted or top-dose-only effect; inactive means flat fitted curve, though single readings scatter.

Biological target: Polyunsaturated fatty acid lipoxygenase ALOX12 (Homo sapiens) (UniProt P18054)
Experiment: Confirmation qHTS Assay for Inhibitors of 12-hLO (12-human lipoxygenase)
Conditions: purified 12-hLO, xylenol orange absorbance; activity change, negative = inhibition: active compounds read low
Summary of the method: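 Enzyme reaction at room temperature: 150 nM 12hLO preincubated 15 min with compound, then 40 uM arachidonic acid for 30 min. Product quantified via Fe(III)-xylenol orange, 30 min, 573-to-405 nm absorbance ratio; buffer 25 mM Hepes pH 7.0 with Triton X-100.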

Sequence of Polyunsaturated fatty acid lipoxygenase ALOX12 (Homo sapiens) (P18054 whole entry, looked up): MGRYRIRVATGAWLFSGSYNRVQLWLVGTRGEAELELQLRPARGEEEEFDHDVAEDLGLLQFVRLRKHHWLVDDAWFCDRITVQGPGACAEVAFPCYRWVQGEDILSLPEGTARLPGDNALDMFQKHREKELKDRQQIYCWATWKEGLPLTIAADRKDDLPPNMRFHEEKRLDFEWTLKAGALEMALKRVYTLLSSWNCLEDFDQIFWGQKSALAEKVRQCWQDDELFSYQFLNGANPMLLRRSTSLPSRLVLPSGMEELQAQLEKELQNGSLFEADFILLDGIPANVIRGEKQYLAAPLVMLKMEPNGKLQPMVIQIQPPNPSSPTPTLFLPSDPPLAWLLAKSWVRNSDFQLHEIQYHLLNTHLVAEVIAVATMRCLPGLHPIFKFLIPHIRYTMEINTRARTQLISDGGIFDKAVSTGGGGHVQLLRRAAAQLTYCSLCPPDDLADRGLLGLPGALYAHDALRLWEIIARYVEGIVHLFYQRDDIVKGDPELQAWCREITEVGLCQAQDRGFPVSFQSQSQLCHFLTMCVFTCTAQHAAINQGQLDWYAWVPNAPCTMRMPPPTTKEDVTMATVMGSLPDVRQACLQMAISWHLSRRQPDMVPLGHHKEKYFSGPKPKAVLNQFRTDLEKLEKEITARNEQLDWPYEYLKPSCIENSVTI

CC(=O)N1CCN(c2ccc(NCc3cccs3)cc2)CC1
Potency: 44.7 µM (active)

CCOc1ccc(NS(=O)(=O)c2ccc3[nH]cc(C(=O)N(CC)CC)c(=O)c3c2)cc1
activity change, negative = inhibition: -15.5%

CCC(=O)NC(c1ccc(C)cc1)c1cc(Cl)c2cccnc2c1O (stereo not drawn)
Potency: 28.2 µM (active)

CCC(=O)NC(c1cccs1)c1cc([N+](=O)[O-])c2cccnc2c1O (stereo not drawn)
Potency: 7.94 µM (active)

O=C(OCC#CCNc1nnc(-c2cccc3ccccc23)o1)c1cccs1
activity change, negative = inhibition: -21.1%

CCC(=O)NC(c1ccc2c(c1)OCO2)c1cc(Cl)c2cccnc2c1O (stereo not drawn)
Potency: 25.1 µM (active)

CCC(=O)NC(c1cccc(C)c1)c1cc(Cl)c2cccnc2c1O (stereo not drawn)
Potency: 39.8 µM (active)

COc1cccc(-c2nc(NC3CCNCC3)c3ccccc3n2)c1
activity change, negative = inhibition: -5.22%

CNc1oc(-c2cccc3ccccc23)nc1C#N
Potency: 4.47 µM (active)

O=C(OCC#CCSc1nnc(-c2cccc3ccccc23)o1)c1cccc2[nH]ccc12
activity change, negative = inhibition: -10.7%

Cc1csc(-c2coc3cc(O)cc(C)c3c2=O)n1
activity change, negative = inhibition: -12.2%

COC(=O)c1ccc(C(=S)N2CCOCC2)cc1
activity change, negative = inhibition: -15.6%

O=C(Nc1nc2n(n1)C(c1ccccc1)CC(c1ccc(Cl)cc1)N2)c1ccco1 (stereo not drawn)
Potency: 14.1 µM (active)

CN(C)c1oc(-c2ccc(OCc3ccccc3)cc2)nc1C#N
activity change, negative = inhibition: -20.4%

COc1ccc(C(C[N+](=O)[O-])c2c(-c3ccccc3)cc3ccccn23)c(OC)c1 (stereo not drawn)
activity change, negative = inhibition: -14.8%

COC(=O)c1ccc2c(c1)C(=O)N(C1CCCCC1)C2=O
activity change, negative = inhibition: -2.91%

CCC(=O)NC(c1ccc(F)cc1)c1cc(Cl)c2cccnc2c1O (stereo not drawn)
Potency: 15.8 µM (active)

CC(=O)N1CCN(c2ccc(NCc3ccc(F)cc3)cc2)CC1
Potency: 31.6 µM (active)
